About 2,000 (0.54%) of roughly 370,000 compounds were called active. The sample holds actives, similar compounds and a random draw of the others, so the mix is not that of the screen. A number with no mark means an inactive call. No stated cut-off is given here; in the data, active means inhibition above about 30%; inactive means the rest.
Each compound was assayed on Crimean-Congo hemorrhagic fever virus L polyprotein viral ovarian tumor (vOTU) protease domain (assay: CCHFV vOTU protease inhibitors, primary screen, biochemical, Pep-AMC substrate, fluorescence (AID 651958; further: 0% = vehicle wells with enzyme and 100% = no enzyme wells)). Details: at 11.5 µM, stronger effect = higher value.

In order of falling inhibition:
1. COCCNC(=O)C1C(=O)Nc2ccccc2C(=O)N1c1ccc2c(c1)OCCO2 (stereo not drawn)  26.3%
2. O=C(Cc1ccc(NC(=O)C2CCCN(C(=O)CCc3ccccc3)C2)cc1)Nc1ccc(C(=O)N2CCOCC2)cc1 (stereo not drawn)  23.1%
3. S=C(NCCc1ccccc1)N1CCn2cccc2C1c1ccncc1 (stereo not drawn)  20.5%
4. CCCCC[C@@H]1C=C(C(=O)O)[C@H](c2ccc(C#N)cc2)N1S(=O)(=O)c1ccc(C)cc1  16.8%
5. Cc1cccc(OCC(=O)Nc2ccc(C(=O)O)cc2NC(=O)COc2cccc(C)c2)c1  16.7%
6. CCOC(=O)N(C)c1c(CC)nc2c(OCc3ccccc3C(=O)OC)cccn12  15.9%
7. Cc1ccc(S(=O)(=O)N2CCN(C(=O)Cn3c(=O)cnc4ccccc43)CC2)c(C)c1  14.9%
8. O=C(O)c1ccc(NS(=O)(=O)c2ccc3c(c2)C(=O)c2cc(S(=O)(=O)Nc4ccc(C(=O)O)cc4)ccc2-3)cc1  14.6%
9. C=CCn1c(SCc2cccc(F)c2)nc2cc(C(=O)N3CCC(C(N)=O)CC3)ccc2c1=O  14.2%
10. Cc1ccc(Sc2cc(N3CCOCC3)nc(-c3ccccc3)n2)cc1  13.3%
11. O=C(NCc1ccc(F)cc1)c1cc(C2CCCCN2C(=O)c2ccccn2)on1 (stereo not drawn)  11.8%
12. CC(NC(=O)CN1CCN(Cc2ccc(Cl)cc2)C1=O)c1ccc2c(c1)OCCO2 (stereo not drawn)  11.5%
13. CCOc1cc(NC(=O)CCl)c(OCC)cc1NC(C)=O  11.3%
14. CCNC(=S)N1CCN(S(=O)(=O)c2ccc(Cl)s2)CC1  11.2%
15. CCCCC[C@@H]1C=C(C(=O)OCC)[C@H](c2ccccc2)N1S(=O)(=O)c1ccc(C)cc1  11%
16. O=C(/C=C/c1cccs1)c1cc(Cl)ccc1OC(=O)N1CCOCC1  10.7%
17. CC1CCCN(CC(O)COc2ccc3c(c2)OCO3)C1 (stereo not drawn)  9.88%
18. CCOC(=O)N1CCC(C(N)=O)CC1  8.61%
19. O=C(Nc1cc(S(=O)(=O)N2CCOCC2)ccc1N1CCOCC1)c1c(F)cccc1Cl  8.3%
20. CSCCC(NS(=O)(=O)c1ccc2c(c1)oc(=O)n2C)C(=O)NC1CCCc2ccccc21 (stereo not drawn)  7.61%
21. O=C(CSc1nnc(COc2ccccc2)n1Cc1ccco1)c1ccc2ccccc2c1  7.39%
22. COc1cc(NC(=S)N2CCCC(C)C2)c(OC)cc1Cl (stereo not drawn)  7.18%
23. Cc1ccccc1CN1CCN(C(=O)c2cccc(F)c2)CC1  6.94%
24. CCc1cccc(C)c1N(C(=O)Cn1c(CO)nc2ccccc21)C(C)COC (stereo not drawn)  6.13%
25. Cc1ccc(-c2nnc(SCC(=O)Nc3ccc(Oc4ccccc4)cc3)n2Cc2ccco2)cc1  6.1%
26. O=C(N/N=C/c1ccc(O)c(O)c1)C1c2ccccc2Oc2ccccc21  4.82%
27. COC(=O)C1=CN(c2c(C)cc(C)cc2C)C(N)=C(C#N)C1c1cccc(F)c1 (stereo not drawn)  4.61%
28. CN(C)c1ccc(NC(=O)CSc2n[nH]c(-c3ccco3)n2)cc1  4.49%
29. COc1ccc(NC(=O)NN2CCN(C)CC2)c(OC)c1  4.34%
30. CCOc1ccc(CNC(=O)C2CC(=O)N(C3CCCC3)C2)cc1OC (stereo not drawn)  4.25%
31. COc1ccc(/C=N/NC(=O)Cn2cc(C(F)(F)F)ccc2=O)cc1  4.22%
32. Cc1cc2nc(SCCN3CCOCC3)[nH]c2cc1C  3.87%
33. Cc1ccc(S(=O)(=O)N2CCC(=O)N([C@H](COCc3ccccc3)C(C)C)CC2)cc1  3.62%
34. CCCCN(CC(=O)Nc1cccc(S(=O)(=O)N2CCCC2)c1)Cc1nc2ccccc2c(=O)[nH]1  3.14%
35. CCOC(=O)N1CCC(NC(=O)Cc2cn(C)c3ccccc23)CC1  3.03%
36. Cc1cccc(OP(=O)(Oc2cccc(C)c2)OC(c2ccccc2)C(F)(F)F)c1 (stereo not drawn)  2.83%
37. CC(=O)Nc1ccc(NC(=O)CSc2nnnn2-c2ccccc2F)cc1  2.7%
38. COc1ccccc1NC1=NC(c2ccc(Cl)cc2)N=C(N)N1 (stereo not drawn)  2.38%
39. Cc1ccc(NC(=S)N2CCN(c3ncccn3)CC2)cc1C  2.37%
40. CCn1c(SCC(=O)NC2=NCCS2)nnc1C(C)NC(=O)c1ccccc1F (stereo not drawn)  0.18%
41. CN1OC[C@@H]2CN(C(=O)c3cccnc3)[C@H](c3ccc(N4CCCCC4)cc3)C[C@@H]21  -0.01%
42. Cc1ccc(O)c(NC(=O)c2cc(-c3ccco3)on2)c1  -0.2%
43. Cc1ccc(CSc2nc3[nH]ncc3c(=O)[nH]2)cc1  -0.35%
44. COc1ccc(C(=O)OCCN(C)C2CN(Cc3cn(Cc4cccc(C)c4)nn3)S(=O)(=O)C2)cc1OC (stereo not drawn)  -1.74%
45. Cc1cc(N2CCNC[C@@H]2C)ccc1N1CC[C@H](O)C1  -1.97%
46. CCC(C(=O)NCc1cccnc1)n1nc(C)c2sc3ccccc3c2c1=O (stereo not drawn)  -2%
47. Cc1ccccc1CSc1nnc(-c2ccccc2)c(=O)[nH]1  -2.29%
48. c1ccc(N2Cc3ccccc3-n3nncc3C2)nc1  -2.36%
49. O=S(=O)(Nc1ccc2[nH]ncc2c1)c1ccccc1Cl  -2.37%
50. O=C(c1ccccc1)c1cccn1CC(=O)N1CCN(c2ccc(F)cc2)CC1  -2.38%
51. Cc1cccc(CN2CCC(n3nccc3NC(=O)c3ccccc3C)CC2)n1  -2.72%
52. N#Cc1cccc(CSc2nnc(CCCO)n2-c2ccccc2)c1  -2.93%
53. O=C(CNCc1ccco1)Nc1cc(S(=O)(=O)N2CCOCC2)ccc1N1CCCC1  -3.18%
54. CC1=C2C(=O)C3C(CC=C4CC(OC5OC(O)C(O)C(O)C5CO)CCC43C)C2CCC12OC1CC(C)CNC1C2C (stereo not drawn)  -3.46%
55. O=C(NCc1ccc(F)cc1)c1cc(C2CCCCN2C(=O)c2cccs2)on1 (stereo not drawn)  -3.47%
56. Cn1cc(CN2CCC(C(O)CCc3ccccc3)CC2)c(-c2ccccc2F)n1 (stereo not drawn)  -4.04%
57. OCC(CO)(CO)NCc1ccc(-c2ccccc2)cc1  -4.11%
58. CCCNC(=S)N1CCC(NC(=O)C23CC4CC(CC(C4)C2)C3)CC1  -4.34%
59. CC(C)(C)OC(=O)NC(Cc1ccccc1)C(=O)NC(CSC1CCCCO1)C(=O)NN (stereo not drawn)  -4.89%
60. CC(=O)Nc1ccc(NC(=O)CSc2nnnn2C2CCCCC2)cc1  -5.32%
61. Cc1ccc2c(c1)C(c1ccccc1)N(C(=O)c1ccc(S(=O)(=O)N3CCOCC3)cc1)CC(=O)N2 (stereo not drawn)  -6.16%
62. COc1ccc(NC(=O)CNC(=O)Cn2ccc3ccccc3c2=O)c(OC)c1  -6.81%
63. CC(C)C[C@H](NC(=O)C1CCC(CNC(=O)[C@@H]2CCCN2C(=O)OC(C)(C)C)CC1)C(=O)O (stereo partly drawn)  -6.89%
64. Cc1cc(OCCN2CCCC2)cc(C(C)C)c1  -8.52%
65. O=C(Nc1cccc2c1CCCC2)C1CCN(C(=O)NC2CCCCC2)CC1  -8.92%
66. Cc1cccc(N)c1SC1CCCCC1O (stereo not drawn)  -10%
67. COCCCNS(=O)(=O)c1cccc(S(=O)(=O)c2cccc(S(=O)(=O)NCCCOC)c2)c1  -10.2%
68. Cc1ccn2c(c1)nc(=O)c1cc(S(=O)(=O)N3CCC(C)CC3)ccc12  -11.7%
69. CC(C)c1ccc(O)c(CN2CCN(c3ccccc3)CC2)c1  -12.4%
70. O=C(CSc1nnc2c(n1)[nH]c1ccccc12)NC1CCCCC1  -13%
71. CCOc1ccccc1NC(=O)c1cc(S(=O)(=O)N2CCC3(CC2)OCCO3)ccc1F  -13.4%
72. Cc1ccc(S(=O)(=O)N2CCN(C(=O)c3cccs3)CC2)cc1  -14.5%
73. Cc1ccc(C2(C(F)(F)F)N=C3Sc4cc(C)cc(C)c4N3C(=O)N2)cc1 (stereo not drawn)  -15.2%
74. O=C(OC(C(=O)NC1CCCC1)c1ccc(F)cc1)c1ccno1 (stereo not drawn)  -21.1%
75. CN1CCCc2cc(C#N)c(=O)[nH]c21  -314%

With `Cc1ccc(S(=O)(=O)N2[C@@H](c3ccc(Br)cc3)C(C(=O)O)=C[C@H]2CC2CCCC2)cc1` the inhibition was 34.2% (active).
`O=C(O)c1cc(S(=O)(=O)Nc2ccc3cn[nH]c3c2)ccc1Br` was tested, and the inhibition was 36% (active).
With `Oc1ccc(N=Cc2sc3ccccc3c2Cl)cc1` the inhibition was 97.4% (active).
For `Oc1ccc(N=Cc2c(O)ccc3ccccc23)cc1`, the inhibition was 63.1% (active).
`O=C(NCc1ccc(F)cc1)c1cc(C2CCCCN2C(=O)C2CCCCC2)on1` (stereo not drawn) was tested, and the inhibition was 33.5% (active).
For `CCN(CC)P(=O)(Oc1cccc(C)c1)N(CC)CC`, the inhibition was 32.4% (active).
`Oc1c(CN2CCN(c3ccc(F)cc3)CC2)cc(Cl)c2cccnc12` was tested, and the inhibition was 31.6% (active).
With `Oc1ccc(CNc2ccccc2O)cc1` the inhibition was 37% (active).
With `O=C(NC1CCCCC1)N1CCc2[nH]c3ccccc3c2C1` the inhibition was 58.5% (active).
For `CCOc1cc(NC(=O)c2ccccc2C(=O)O)c(OCC)cc1NC(=O)c1ccccc1F`, the inhibition was 35.5% (active).
With `CCn1nnnc1SCC(=O)Nc1ccc(N(C)C)cc1` the inhibition was 30.6% (active).
In the case of `Cc1ccc(OCc2nnc(SC/C=C/c3ccccc3)n2Cc2ccco2)cc1`, the inhibition is reported as 31.9% (active).
`Cc1ccc(CSc2nc(-c3ccccc3)c(C#N)c(=O)[nH]2)cc1` was tested, and the inhibition was 39.9% (active).
`COCCNC(=O)Nc1ccc2nc(-c3ccco3)c(-c3ccco3)nc2c1` was tested, and the inhibition was 36% (active).
With `Oc1ccc(/C=N/Nc2ccc(C(F)(F)F)cn2)cc1O` the inhibition was 31.3% (active).
In the case of `CCNC(=S)N1CCN(c2ncccn2)CC1`, the inhibition is reported as 43.8% (active).
With `CCOC(=O)N1CCC(c2cc(=O)n(-c3ccccc3)[nH]2)CC1` the inhibition was 71.1% (active).
For `O=C1Nc2cc(C(=O)N3CCN(c4ccc(F)cc4)CC3)ccc2NC1CSCc1cccc(F)c1` (stereo not drawn), the inhibition was 32.1% (active).

From PubChem BioAssay AID651958 (The Scripps Research Institute Molecular Screening Center, 2012)
